# About 7,900 targets were measured; listed, in parts, are those with a hit and a random draw of the rest. About 0.6% of all pairs of compound and target were hits. A number with no mark means an inactive call.
# Assays:
# Test in all cases: log2 fold change, soluble protein after heating vs DMSO (PISA); higher = thermal stabilisation; K562 cells, 10 uM, 30 min; active = over 0.2 and 3.5 SD of the protein, either way, in both replicates (recomputed)
# [1] = compound: CCn1cc(-c2ccnc3[nH]c(-c4cccc(CN(C)C)c4)cc23)c(-c2ccc(NC(=O)N(C)C)cc2)n1
# Procedure, shortened: (§1)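 K562 cells at 2×10^6 cells/mL were treated for 30 min with 10 μM compound, and aliquots were heated for 3 min over 48°C-58°C before pooling. Extraction used PBS with 0.5% NP-40 at 4°C, and soluble protein was the supernatant after 21,000xg for 90 min, measured by TMTpro 16plex LC-MS/MS with channel sums equalised. Thermal stability values, relative to control samples and from duplicates, are log2 fold changes.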
# [2] = compound: CN(C)CC(=O)Nc1ccc2[nH]c(=O)c3ccccc3c2c1
# Procedure, shortened: as §1
# [3] = compound: CN1C2=C(C3=C1C(=O)N(N=C3)CC4=CC(=CC=C4)N)SC(=C2)S(=O)C
# Procedure, shortened: as §1
# [4] = compound: CN1CCC(CNc2ccc3ncc(-c4cccc(OC(F)(F)F)c4)n3n2)CC1
# Procedure, shortened: as §1
# saracatinib = compound: CN1CCN(CCOc2cc(OC3CCOCC3)c3c(Nc4c(Cl)ccc5c4OCO5)ncnc3c2)CC1 [saracatinib]
# Procedure, shortened: as §1
# defactinib = compound: CNC(=O)c1ccc(Nc2ncc(C(F)(F)F)c(NCc3nccnc3N(C)S(C)(=O)=O)n2)cc1 [defactinib]
# Procedure, shortened: as §1
# [5] = compound: CNc1nc(-c2ccc3c(N)n[nH]c3c2)cc(N2C[C@@H](C(=O)NC3CCCCC3)CC[C@H]2C)n1
# Procedure, shortened: as §1
# [6] = compound: COC(=O)[C@H](CCSC)NC(=O)C1=C(C=C(C=C1)NC[C@H](CS)N)C2=CC=CC=C2
# Procedure, shortened: as §1
# [7] = compound: CC[C@@H]1C(=O)N(C)c2cnc(Nc3ccc(C(=O)NC4CCN(C)CC4)cc3OC)nc2N1C1CCCC1
# Procedure, shortened: as §1
# [8] = compound: CC[C@H](C)N1C=C(C2=C(C=C(C=C21)C3=CN=C(C=C3)N4CCNCC4)C(=O)NCC5=C(C=C(NC5=O)C)C)C
# Procedure, shortened: as §1
# epoxomicin = compound: CC[C@H](C)[C@@H](C(=O)N[C@@H]([C@@H](C)O)C(=O)N[C@@H](CC(C)C)C(=O)[C@]1(CO1)C)NC(=O)[C@H]([C@@H](C)CC)N(C)C(=O)C [epoxomicin]
# Procedure, shortened: as §1
# [9] = compound: CCn1c(C(=O)N(C2CC2)C2CC2)cc2c3c(ncn3C)c(Nc3cc(C)n(C)n3)nc21
# Procedure, shortened: as §1
# rosiglitazone = compound: CN(CCOC1=CC=C(C=C1)C[C@H]2C(=O)NC(=O)S2)C3=CC=CC=N3 (racemic) [rosiglitazone]
# Procedure, shortened: as §1
# sotrastaurin = compound: CN1CCN(c2nc(C3=C(c4c[nH]c5ccccc45)C(=O)NC3=O)c3ccccc3n2)CC1 [sotrastaurin]
# Procedure, shortened: as §1
# alvocidib = compound: CN1CC[C@H](c2c(O)cc(O)c3c(=O)cc(-c4ccccc4Cl)oc23)[C@H](O)C1 [alvocidib]
# Procedure, shortened: as §1
# Tubastatin A = compound: CN1CCc2c(c3ccccc3n2Cc2ccc(C(=O)NO)cc2)C1 [Tubastatin A]
# Procedure, shortened: as §1
# [10] = compound: CNC(=O)C1=CC=CC=C1NC2=NC(=NC=C2Cl)NC3=C(C=C(C=C3)N4CCOCC4)OC
# Procedure, shortened: as §1
# rucaparib = compound: CNCc1ccc(-c2[nH]c3cc(F)cc4c3c2CCNC4=O)cc1 [rucaparib]
# Procedure, shortened: as §1
# encorafenib = compound: COC(=O)N[C@@H](C)CNc1nccc(-c2cn(C(C)C)nc2-c2cc(Cl)cc(NS(C)(=O)=O)c2F)n1 [encorafenib]
# Procedure, shortened: as §1
# volasertib = compound: CC[C@@H]1C(=O)N(C)c2cnc(Nc3ccc(C(=O)N[C@H]4CC[C@H](N5CCN(CC6CC6)CC5)CC4)cc3OC)nc2N1C(C)C [volasertib]
# Procedure, shortened: as §1
# Sequence of UniProt Q08AE8 (Q08AE8 whole entry, looked up): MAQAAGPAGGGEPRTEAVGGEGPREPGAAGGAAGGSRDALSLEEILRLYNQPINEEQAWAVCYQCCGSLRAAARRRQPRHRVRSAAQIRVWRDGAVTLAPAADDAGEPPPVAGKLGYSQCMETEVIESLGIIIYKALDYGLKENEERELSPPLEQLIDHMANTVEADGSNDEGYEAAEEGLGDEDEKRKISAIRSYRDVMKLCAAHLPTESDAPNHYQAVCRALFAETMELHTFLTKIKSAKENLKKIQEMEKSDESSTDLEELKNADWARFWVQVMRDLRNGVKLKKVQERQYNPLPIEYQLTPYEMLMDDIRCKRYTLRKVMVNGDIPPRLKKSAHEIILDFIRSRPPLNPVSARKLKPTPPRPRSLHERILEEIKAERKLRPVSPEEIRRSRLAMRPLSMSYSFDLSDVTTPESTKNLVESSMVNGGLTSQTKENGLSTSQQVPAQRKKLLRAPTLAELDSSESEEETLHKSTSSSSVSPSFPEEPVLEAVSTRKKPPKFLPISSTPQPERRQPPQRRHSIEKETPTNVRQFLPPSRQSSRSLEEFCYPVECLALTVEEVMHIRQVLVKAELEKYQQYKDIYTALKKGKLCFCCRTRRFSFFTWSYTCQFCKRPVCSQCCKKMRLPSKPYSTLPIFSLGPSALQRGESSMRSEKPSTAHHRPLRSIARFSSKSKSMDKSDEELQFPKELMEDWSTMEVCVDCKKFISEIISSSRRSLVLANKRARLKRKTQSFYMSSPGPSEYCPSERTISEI
# Sequence of UniProt Q6J4K2 (Q6J4K2 whole entry, looked up): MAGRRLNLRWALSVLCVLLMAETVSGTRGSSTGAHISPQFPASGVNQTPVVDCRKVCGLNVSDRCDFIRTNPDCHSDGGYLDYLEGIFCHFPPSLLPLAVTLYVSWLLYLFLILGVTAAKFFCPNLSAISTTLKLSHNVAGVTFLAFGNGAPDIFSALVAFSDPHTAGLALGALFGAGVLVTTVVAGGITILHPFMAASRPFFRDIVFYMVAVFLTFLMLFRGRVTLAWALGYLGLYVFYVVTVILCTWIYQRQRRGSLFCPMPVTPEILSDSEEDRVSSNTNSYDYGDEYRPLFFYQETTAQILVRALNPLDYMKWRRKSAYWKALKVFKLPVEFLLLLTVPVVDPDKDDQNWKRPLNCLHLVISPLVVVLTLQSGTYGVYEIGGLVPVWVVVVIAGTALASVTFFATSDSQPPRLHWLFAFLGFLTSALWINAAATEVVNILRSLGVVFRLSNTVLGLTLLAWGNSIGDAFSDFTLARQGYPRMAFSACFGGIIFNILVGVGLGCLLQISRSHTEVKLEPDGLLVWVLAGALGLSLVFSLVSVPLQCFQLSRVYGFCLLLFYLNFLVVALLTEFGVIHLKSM
# Sequence of UniProt P35711 (P35711 whole entry, looked up): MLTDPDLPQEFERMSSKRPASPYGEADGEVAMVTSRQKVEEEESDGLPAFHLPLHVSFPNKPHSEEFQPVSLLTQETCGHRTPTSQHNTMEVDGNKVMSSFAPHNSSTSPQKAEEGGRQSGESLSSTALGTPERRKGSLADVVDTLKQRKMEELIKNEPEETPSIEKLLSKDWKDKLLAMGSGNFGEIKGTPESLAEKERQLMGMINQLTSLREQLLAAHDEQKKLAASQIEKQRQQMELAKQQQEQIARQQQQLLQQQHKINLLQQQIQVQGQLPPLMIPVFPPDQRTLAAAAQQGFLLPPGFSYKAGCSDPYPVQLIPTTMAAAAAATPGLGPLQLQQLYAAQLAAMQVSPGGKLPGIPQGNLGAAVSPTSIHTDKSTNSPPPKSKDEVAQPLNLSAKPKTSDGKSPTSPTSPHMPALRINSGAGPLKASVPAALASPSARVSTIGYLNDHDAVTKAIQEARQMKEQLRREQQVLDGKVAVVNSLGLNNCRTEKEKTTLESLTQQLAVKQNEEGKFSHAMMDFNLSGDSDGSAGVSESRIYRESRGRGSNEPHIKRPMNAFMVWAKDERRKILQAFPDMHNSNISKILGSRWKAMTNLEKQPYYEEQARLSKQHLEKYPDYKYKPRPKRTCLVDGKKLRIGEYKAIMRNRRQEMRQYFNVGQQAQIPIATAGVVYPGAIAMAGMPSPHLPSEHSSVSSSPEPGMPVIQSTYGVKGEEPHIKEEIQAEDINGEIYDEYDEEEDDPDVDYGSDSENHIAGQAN
# Sequence of UniProt Q5JUR7 (Q5JUR7 whole entry, looked up): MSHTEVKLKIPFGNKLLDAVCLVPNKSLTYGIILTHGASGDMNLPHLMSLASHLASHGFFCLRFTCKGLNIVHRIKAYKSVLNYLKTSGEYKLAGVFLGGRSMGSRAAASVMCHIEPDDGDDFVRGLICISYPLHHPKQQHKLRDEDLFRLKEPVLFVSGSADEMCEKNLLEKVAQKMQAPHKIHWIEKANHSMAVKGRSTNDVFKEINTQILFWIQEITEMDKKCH
# Sequence of UniProt Q9NXE4 (Q9NXE4 whole entry, looked up): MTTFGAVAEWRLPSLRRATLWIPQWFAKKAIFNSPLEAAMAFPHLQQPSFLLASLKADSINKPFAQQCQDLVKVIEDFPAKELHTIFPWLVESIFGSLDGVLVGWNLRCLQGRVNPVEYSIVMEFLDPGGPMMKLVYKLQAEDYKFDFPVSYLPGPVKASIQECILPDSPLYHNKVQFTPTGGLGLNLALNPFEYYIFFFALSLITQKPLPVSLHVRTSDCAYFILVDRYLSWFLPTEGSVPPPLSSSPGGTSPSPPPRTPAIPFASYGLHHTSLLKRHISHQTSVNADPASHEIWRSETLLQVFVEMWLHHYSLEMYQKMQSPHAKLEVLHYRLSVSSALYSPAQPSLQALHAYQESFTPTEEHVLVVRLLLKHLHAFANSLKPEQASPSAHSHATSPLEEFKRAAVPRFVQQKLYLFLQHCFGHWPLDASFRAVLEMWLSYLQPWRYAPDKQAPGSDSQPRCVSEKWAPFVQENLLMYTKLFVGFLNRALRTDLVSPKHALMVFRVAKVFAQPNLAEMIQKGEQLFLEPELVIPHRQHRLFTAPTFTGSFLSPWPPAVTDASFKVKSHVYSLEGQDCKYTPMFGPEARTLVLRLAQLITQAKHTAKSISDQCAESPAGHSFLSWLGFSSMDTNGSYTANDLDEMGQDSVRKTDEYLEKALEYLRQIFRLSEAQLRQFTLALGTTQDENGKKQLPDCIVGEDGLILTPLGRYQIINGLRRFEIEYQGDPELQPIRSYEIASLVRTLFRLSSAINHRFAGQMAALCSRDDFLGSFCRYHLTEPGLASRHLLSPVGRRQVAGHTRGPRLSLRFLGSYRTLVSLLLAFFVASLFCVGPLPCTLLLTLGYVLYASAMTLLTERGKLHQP
# Sequence of UniProt O60749 (O60749 whole entry, looked up): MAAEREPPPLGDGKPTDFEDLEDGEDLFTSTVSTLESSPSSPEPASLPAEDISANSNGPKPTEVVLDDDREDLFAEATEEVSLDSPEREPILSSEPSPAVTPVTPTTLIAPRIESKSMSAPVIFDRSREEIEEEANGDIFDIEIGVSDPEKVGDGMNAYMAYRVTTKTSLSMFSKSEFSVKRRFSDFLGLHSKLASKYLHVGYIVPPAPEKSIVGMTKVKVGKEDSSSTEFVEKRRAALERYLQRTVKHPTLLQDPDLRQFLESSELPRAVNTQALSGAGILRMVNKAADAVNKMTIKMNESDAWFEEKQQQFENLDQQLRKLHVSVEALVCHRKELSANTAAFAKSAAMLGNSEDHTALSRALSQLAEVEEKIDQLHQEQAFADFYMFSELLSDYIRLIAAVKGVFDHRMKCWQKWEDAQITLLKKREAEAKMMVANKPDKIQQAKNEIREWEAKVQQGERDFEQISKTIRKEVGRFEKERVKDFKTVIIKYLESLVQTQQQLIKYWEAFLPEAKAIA
# Sequence of UniProt Q92581 (Q92581 whole entry, looked up): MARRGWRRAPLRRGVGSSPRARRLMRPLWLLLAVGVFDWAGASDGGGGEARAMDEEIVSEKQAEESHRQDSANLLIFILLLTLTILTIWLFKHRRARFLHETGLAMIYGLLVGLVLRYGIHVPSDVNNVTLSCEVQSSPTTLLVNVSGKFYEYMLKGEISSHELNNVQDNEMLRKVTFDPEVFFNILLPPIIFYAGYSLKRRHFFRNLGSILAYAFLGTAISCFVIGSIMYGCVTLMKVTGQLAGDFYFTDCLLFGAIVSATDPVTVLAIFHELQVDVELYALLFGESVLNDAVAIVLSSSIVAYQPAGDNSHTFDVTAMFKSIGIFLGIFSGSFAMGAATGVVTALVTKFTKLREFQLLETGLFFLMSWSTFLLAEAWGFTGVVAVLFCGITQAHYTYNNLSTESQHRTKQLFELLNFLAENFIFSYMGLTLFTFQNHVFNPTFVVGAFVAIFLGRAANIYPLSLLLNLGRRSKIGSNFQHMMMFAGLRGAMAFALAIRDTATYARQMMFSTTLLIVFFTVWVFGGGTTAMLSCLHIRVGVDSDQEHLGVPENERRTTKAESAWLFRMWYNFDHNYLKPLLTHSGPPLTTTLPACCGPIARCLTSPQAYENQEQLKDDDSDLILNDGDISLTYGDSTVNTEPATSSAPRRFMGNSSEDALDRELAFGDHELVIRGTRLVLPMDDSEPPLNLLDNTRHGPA
# Sequence of UniProt Q12824 (Q12824 whole entry, looked up): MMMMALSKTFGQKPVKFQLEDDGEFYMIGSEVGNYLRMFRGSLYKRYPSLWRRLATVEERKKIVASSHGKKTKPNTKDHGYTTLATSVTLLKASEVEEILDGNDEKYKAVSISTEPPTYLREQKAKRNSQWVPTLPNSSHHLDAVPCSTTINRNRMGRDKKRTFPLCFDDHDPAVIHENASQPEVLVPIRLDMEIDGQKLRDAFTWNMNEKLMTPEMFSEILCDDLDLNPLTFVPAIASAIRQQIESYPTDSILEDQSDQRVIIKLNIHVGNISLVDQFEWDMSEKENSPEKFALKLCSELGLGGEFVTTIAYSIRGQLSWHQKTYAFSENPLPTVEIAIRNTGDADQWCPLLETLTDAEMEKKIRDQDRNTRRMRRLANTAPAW
Target,log2 fold change [1],log2 fold change [2],log2 fold change [3],log2 fold change [4],log2 fold change (saracatinib),log2 fold change (defactinib),log2 fold change [5],log2 fold change [6],log2 fold change [7],log2 fold change [8],log2 fold change (epoxomicin),log2 fold change [9],log2 fold change (rosiglitazone),log2 fold change (sotrastaurin),log2 fold change (alvocidib),log2 fold change (Tubastatin A),log2 fold change [10],log2 fold change (rucaparib),log2 fold change (encorafenib),log2 fold change (volasertib)
SSB (UniProt E7ERC4),-0.076,-0.154,-0.34,0.266,-0.05,-0.205,0.018,-0.092,–,–,–,–,–,–,–,–,–,–,–,–
STK38L (UniProt Q9Y2H1),-0.015,-0.045,-0.029,0.016,0.103,-0.048,0.024,-0.073,0.071,-0.011,0.071,0.031,0.024,0.035,-0.087,-0.067,0.002,-0.052,0.004,–
TM7SF2 (UniProt O76062),–,-0.435,0.031,–,0.069,-0.006,0.018,-0.096,–,-0.022,–,-0.111,–,-0.142,-0.048,–,-0.043,–,–,0.907 (active)
SPAG9 isoform 4 (UniProt O60271),–,-0.093,–,–,–,0.018,–,0.088,-0.192,0.093,–,-0.066,-0.029,-0.171,0.037,-0.103,0.081,0.113,0.022,–
SLC39A1 (UniProt Q9NY26),-0.014,–,–,-0.051,–,–,–,–,–,–,–,-0.09,–,–,0.072,–,-0.129,–,–,–
SNX2 isoform 2 (UniProt O60749),–,-0.161,0.086,–,-0.002,-0.155,0.176,0.097,-0.194,–,0.034,–,0.076,0.003,-0.078,–,–,0.024,-0.141,-0.06
SLC9A6 isoform 3 (UniProt Q92581),–,–,0.008,–,0.128,–,-0.107,–,-0.041,–,–,0.045,-0.091,–,-0.044,0.04,0.104,0.165,-0.162,-0.045
TC2N (UniProt Q8N9U0),–,-0.194,0.073,–,-0.215,-0.341,-0.064,-0.096,–,0.029,–,–,–,–,–,0.308,–,–,–,–
TEX30 (UniProt Q5JUR7),0.079,0.075,0.046,-0.601 (active),-0.065,-0.096,-0.026,0.017,–,-0.044,0.007,-0.005,0.028,–,-0.177,0.022,0.015,–,–,-0.221
SMPD4 isoform 2 (UniProt Q9NXE4),-0.236,-0.044,0.056,-0.441,0.028,0.094,0.02,-0.19,–,–,–,–,-0.047,–,-0.07,-0.054,–,–,–,-0.234
SOX5 (UniProt P35711),–,-0.062,–,–,–,-0.224,–,0.064,–,0.014,–,0.099,0.046,-0.014,-0.163,0.263,-0.053,–,–,-0.082
SMARCB1 (UniProt Q12824),0.053,-0.116,0.127,-0.222,-0.09,-0.158,-0.009,0.144,-0.058,–,–,–,–,-0.192,-0.106,0.016,–,0.809 (active),-0.247,–
TCOF1 isoform 3 (UniProt Q13428),0.155,–,–,-0.436,–,–,–,–,0.001,–,-0.352,0.03,–,0.326,–,0.054,-0.007,-0.065,-0.084,–
SLC27A1 (UniProt Q6PCB7),–,0.008,-0.072,–,-0.007,0.064,0.146,-0.183,–,0.022,-0.021,-0.008,-0.01,0.013,-0.203,-0.252,-0.011,–,–,-0.639 (active)
SPIRE1 (UniProt Q08AE8),-0.116,-0.056,–,-0.026,–,0.047,–,-0.074,0.125,-0.181,-0.238,-0.069,-0.002,–,0.153,0.141,-0.166,0.035,-0.105,–
SLC8B1 (UniProt Q6J4K2),0.091,-0.005,0.086,-0.509,0.036,0.029,-0.176,-0.028,–,–,–,0.09,0.058,–,0.012,–,-0.019,–,–,0.156
SMARCA4 (UniProt P51532),0.119,-0.191,0.177,-0.046,-0.303,0.134,-0.091,0.022,0.019,–,0,-0.245,0.065,-0.086,-0.068,–,-0.17,0.099,0.049,0.121
